Shown are actives, neighbours in structure and some others; about 1% of the full set was active somewhere.
IP6K1 inh: Primary qHTS assay for small molecule inhibitors of Inositol hexaphosphate kinase 1 (IP6K1); Inositol hexakisphosphate kinase 1 (Homo sapiens), Q92551; IP6K1 kinase, ADP-Glo luminescence, 2 h; active compounds read low; activity change, % (series mostly up to about 58 µM); 0.81% of 140,000 active; AID 1645851, 2021; in the data active means activity change below about -25%
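ADP-Glo luminescence measures ADP made by human IP6K1 during a 2 h RT reaction with ATP/IP6 (mix at 1.3 mM/130 uM); top library doses 57.5 and 19.1 uM final.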
GPT2 inh: Primary qHTS assay for inhibitors of Glutamate pyruvate transaminase 2 (GPT2); Potency, µM (doses to about 57.7 µM), for the others: at the highest dose activity change, negative = inhibition, most hits filed as inhibitors; Recombinant GPT2, coupled pyruvate oxidase/HRP Amplex Red fluorescence; 0.25% of 100,000 active; Alanine aminotransferase 2 (Homo sapiens), Q8TD30; AID 1671188, 2021; further: potency means the concentration at half of the fitted maximal effect; nearly all actives have a fitted effect of over 60% in size
Target sequence (Q8TD30 whole entry, looked up): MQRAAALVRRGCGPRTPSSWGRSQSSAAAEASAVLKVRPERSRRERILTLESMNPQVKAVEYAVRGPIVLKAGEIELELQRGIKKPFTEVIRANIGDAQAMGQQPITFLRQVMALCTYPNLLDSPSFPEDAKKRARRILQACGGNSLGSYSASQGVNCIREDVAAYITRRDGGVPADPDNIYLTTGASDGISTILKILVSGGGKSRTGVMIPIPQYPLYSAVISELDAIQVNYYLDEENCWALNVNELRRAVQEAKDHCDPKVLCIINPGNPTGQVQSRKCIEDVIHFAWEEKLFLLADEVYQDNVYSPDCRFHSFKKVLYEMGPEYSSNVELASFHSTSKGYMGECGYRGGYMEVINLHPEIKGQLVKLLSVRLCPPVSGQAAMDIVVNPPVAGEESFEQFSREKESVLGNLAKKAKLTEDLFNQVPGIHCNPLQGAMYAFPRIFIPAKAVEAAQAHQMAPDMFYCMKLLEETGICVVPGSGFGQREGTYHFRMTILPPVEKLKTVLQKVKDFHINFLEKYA
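Recombinant GPT2 (10ng/uL) with 250uM a-KG and 2mM L-alanine, 30 min at room temperature, in HEPES pH 7.5 buffer. Pyruvate detected by pyruvate oxidase/HRP/Amplex Red fluorescence after 30 min in the dark; AOA (50uM) as positive control.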
SNCA expr inh: Primary qHTS assay for inhibitors of alpha-synuclein gene (SNCA) expression. AID 1671194, 2021. Potency, µM (highest dose often 57.2 µM), inactives show at the highest dose activity change, negative = inhibition, actives largely listed as inhibitors. 0.17% of 140,000 active. HEK-293 SNCA-luciferase knock-in, luminescence, 24 h;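 further: potency means the concentration at half of the fitted maximal effect; plate controls were DMSO cells for no effect and cell-free wells for full effect; nearly all actives have a fitted effect of over 45% in size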
HEK293 viab: GF-AFC viability counterscreen for inhibitors of alpha-synuclein gene (SNCA) expression. AID 1671193, 2021. Potency, µM (series often up to 57.1 µM), inactives show at the top dose activity change, negative = cytotoxicity, most hits filed as cytotoxic. 0.12% of 150,000 active. HEK-293-SNCA-luc viability, GF-AFC fluorescence, 24 h;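 further: potency means the concentration at half of the fitted maximal effect; 0% = DMSO-treated cells and -100% = medium-only wells without cells; nearly all actives have a fitted effect of over 30% in size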
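Cytotoxicity counterscreen: after 24 h compound treatment of genome-edited SNCA-luciferase HEK-293 cells, live-cell protease substrate GF-AFC read by fluorescence after 30 min; activity scaled between DMSO (0%) and medium-only (-100%), curves Hill-fitted.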
IP6K1 inh cnf: Confirmatory qHTS assay for small molecule inhibitors of Inositol hexaphosphate kinase 1 (IP6K1). Potency, µM (series often up to 49 µM), for inactives: top-dose activity change, negative = inhibition, actives largely listed as inhibitors. shares compounds with IP6K1 inh. 13% of 1,200 active. recombinant IP6K1 kinase, ADP-Glo luminescence, 2 h; further: potency means the concentration at half of the fitted maximal effect; nearly all actives have a fitted effect of over 65% in size
An asterisk follows results filed as active; i = inactive; ? = inconclusive; / = no result given; [ ] = dose if it differs, or a comment. Unless noted, the call rests on the fitted dose curve; in most records, active means well fitted curve in the direction sought with a large enough effect; inconclusive means small, poorly fitted or top-dose-only effect, or another doubt; inactive means no such curve, though single readings can be large; an effect the other way counts as inactive or inconclusive. Unless noted, on the % scale 0 is the no-effect control and ±100 the full control effect.

SMILES	IP6K1 inh	GPT2 inh	SNCA expr inh	HEK293 viab	IP6K1 inh cnf
CC(C)Cn1c(/C=C/c2ccc(F)cc2)nc2ccccc21	3.5	/	-19.6%	-19.7%	/
O=C(O)Cn1nnc(-c2ccc(OCc3cccc(C(F)(F)F)c3)cc2)n1	-29.8*	/	6.0%	0.5%	?
CCOc1ccc(CN(CCc2ccc3c(c2)OCO3)Cc2cc(OC)c(OC)cc2OC)cc1	-29.5*	/	-4.3%	-4.9%	50.8%
Cc1cnc(Nc2ccc(CN3CCOCC3)cc2)nc1Nc1cccc(S(=O)(=O)NC(C)(C)C)c1	-16.2	-6.7%	76.2%	?	-2.4%
Cc1cccc(Cc2c(C)nc3c(-c4ccccc4)c(C)[nH]n3c2=O)c1	-33.8*	/	-12.6%	-8.6%	?
COc1cccc(C(=O)N2CCC(c3nc(C4CCOC4)no3)CC2)c1 (stereo unspecified)	-36.9*	i[11.5 µM]	2.8%	7.2%	-13.0%
Cc1ccc(-n2ncc3c(N4CCCCCC4)ncnc32)cc1	-3.6	/	2.24µM*	-0.8%	/
O=C1Nc2ccccc2C1(c1ccc(O)cc1)c1ccc(O)cc1	5.5	-0.2%	-8.2%[25.6 µM]	-17.6%[23.9 µM]	/
O=C(Nc1ccccc1-c1cn2c(CN3CCNCC3)csc2n1)c1cnc2ccccc2n1	-28.5*	?	7.3%	?	?
CC(C)CCN1CCCCC12Cc1ccccc1CNC2=O (stereo unspecified)	-5.0	-13.3%	13.2%	-4.0%	/
O=C1COc2ccc(Nc3ccc(Cl)cc3)nc2CN1Cc1nc2ccccc2s1	-3.0	-13.0%[88.5 µM]	?	31.6µM*	/
OCCOCCN1CCN(C(c2ccccc2)c2ccc(Cl)cc2)CC1 (stereo unspecified)	-31.1*	4.4%	-31.9%[25.6 µM]	-24.2%[23.9 µM]	3.66µM*
Cc1cccc(-c2nc3c4ccccc4nc(NCc4ccccc4Cl)n3n2)c1	-27.2*	/	90.3%	4.0%	-25.6%
FC(F)(F)c1cccc(-c2noc(-c3ccc(NCCN4CCOCC4)nc3)n2)c1	14.3	i[11.5 µM]	?	-24.9%	/
Cc1cnc(Nc2cccc(CN3CCOCC3)c2)nc1Nc1cccc(S(=O)(=O)NC(C)(C)C)c1	-8.6	?	-9.4%	-14.2%	3.3%
CCC(C)(C)C(=O)NCc1cc2c(nc1OC)CN(C1CCCC1)C2=O	-30.0*	?	-3.1%	-5.5%	8.7%
CC(=O)N1CCN(C(=O)Cc2ccc(Nc3ncc(F)c(Nc4ccc(C(=O)Nc5ccccc5Cl)cc4)n3)cc2)CC1	-29.8*	-11.9%	/	?	?
O=C(Nc1cccnc1)c1ccnc(-c2nnc3ccc(Nc4ccccc4)nn23)c1	-56.4*	i	39.0%[87.6 µM]	-15.4%[87.6 µM]	?
CN(Cc1ccccc1)Cc1cccc(C(F)(F)F)c1	16.7	i	21.7%[87.6 µM]	0.1%[87.6 µM]	/
Cc1ccccc1-c1cn[nH]c1C1CCN(C(=O)c2cnn3ccccc23)CC1	5.2	?	-18.9%	-21.9%	/
Cc1noc(C)c1-c1cc2c(cc(C)n2C)c(-c2ccnn2C)n1	-10.7	4.1%[88.5 µM]	10.6%[87.6 µM]	5.2%[87.6 µM]	/
O=Nc1c(-c2c(O)[nH]c3ccccc23)[nH]c2ccccc12	/	-1.8%	89.1%	?	1.1%
O=C(OCc1cccc(C(F)(F)F)c1)c1ccc(-c2nnn(Cc3ccc(F)cc3)n2)cc1	-3.3	/	2.7%	1.4%	/
Cc1ccnc2nc(NC(=O)c3ccccc3Cl)nn12	-25.0*	/	75.5%	-3.9%	-2.1%
CCCCCNS(=O)(=O)c1ccc(N2CCCCS2(=O)=O)cc1	7.5	/	-2.5%	13.6%	/
SMILES	IP6K1 inh	GPT2 inh	SNCA expr inh	HEK293 viab	IP6K1 inh cnf
Cn1cc(CNc2ccc(-c3nc(-c4cccc(C(F)(F)F)c4)no3)cn2)cn1	-32.6*	-40.0%[11.5 µM]	60.2%	-14.1%	?
Cc1cc(CNC(=O)c2cc(-c3ccco3)nc3c(Cl)cccc23)no1	-5.7	i	4.9%	-11.2%	/
Cc1cccc2sc(N(CCN(C)C)C(=O)c3ccc4c(c3)OCCO4)nc12	-35.2*	/	-9.2%	5.8%	12.9%
NCc1ccc(-c2cccc(C(F)(F)F)c2)cc1	-9.3	-9.5%[88.5 µM]	?	-19.5%[87.6 µM]	/
CCOC(=O)N1CCN(Cc2nc3cc(NC(=O)c4ccccc4[N+](=O)[O-])ccc3n2C(C)C)CC1	-13.9	/	-5.9%	-1.6%	/
Cc1ccc(NC(=O)c2cc(S(=O)(=O)N3CCCc4ccccc43)ccc2F)cc1F	-29.3*	/	-18.7%	-1.2%	-9.3%
COc1ccc(NC(=O)c2cc(-c3ccc[nH]3)n[nH]2)cc1F	13.2	i	1.0%	-2.2%	?
CCc1nc2nc(C)cc(Nc3cc(C)ccc3C)n2n1	-11.0	/	-27.4%	-5.1%	/
O=c1cc(-c2ccc(O)cc2)oc2cc(O)cc(O)c12	/	i	-11.1%	-16.3%	1.46µM*
Cc1[nH]c(/C=C2\C(=O)Nc3ccc(S(=O)(=O)N(C)c4cccc(Cl)c4)cc32)c(C)c1C(=O)N1CCN(C)CC1	15.3	i	/	-29.7%	/
COc1ccc(CNC(=O)C2CCN(S(=O)(=O)c3ccc(C)cc3)CC2)cc1	16.4	/	-8.2%	2.9%	/
Cc1ccc(CSc2ncc(Cl)c(C(=O)Oc3ccc(F)cc3)n2)cc1	-25.2*	/	-6.7%	-0.7%	13.4%
CCC1CN(C(=O)Nc2ccc(C)c(F)c2)c2ccccc2S1 (stereo unspecified)	-27.4*	/	-19.5%	9.6%	-8.9%
OC1(CN2CCCCC2)CCN(Cc2cnn(-c3ccccc3Cl)c2)C1 (stereo unspecified)	-36.0*	-18.1%[11.5 µM]	21.6%	-6.8%	7.9%
Cc1ccc2c(c1)cc1c(=O)n(CC(=O)N3CCCCC3)nc(C)n12	-27.1*	/	-1.6%	-7.8%	-18.8%
Fc1cc(-c2cccc3ncc(-c4cnn(C5CCNCC5)c4)nc23)cc(F)c1CN1CCOCC1	11.8	i	?	?	-4.2%
COc1cccc(-c2cccc(C(=O)N3CCN(C(=O)N(C)C)CC3)c2)c1	-2.4	i	14.8%	2.6%[12.5 µM]	/
Cc1oc2ccn(Cc3ccc(F)cc3)c(=O)c2c1C(=O)NC1CC1	14.0	i	6.7%	-0.3%	/
O=C(NCCCN1CCCCCC1)c1ccc2c(c1)sc1nc(-c3ccccc3)cn12	-50.3*	/	-35.3%	?	?
CN1CCN(c2cccc(Nc3nc4c(-c5ccc(S(C)(=O)=O)cc5)cccn4n3)c2)CC1	-11.0	i	10.7%	22.2%	0.8%
COC1C(=O)N(CC2CC2)C12CCN(C(=O)c1cccs1)CC2 (stereo unspecified)	-7.0	i	18.7%	7.4%	/
Cc1[nH]c(C=C2C(=O)Nc3ccc(S(=O)(=O)Cc4c(Cl)cccc4Cl)cc32)c(C)c1C(=O)N1CCC[C@H]1CN1CCCC1	/	-0.5%	?	-17.0%	-11.5%

Bioassay records (PubChem)
